# VACV mCherry inh: inhibitors of vaccinia virus infection (mCherry reporter signal); Vaccinia virus mCherry reporter infection, fluorescence; AID 720579; Potency, µM (top dose mostly 36.5 µM), for the others: at the top dose activity change, negative = inhibition, actives largely listed as inhibitors; 310,000 compounds, 0.63% hits; calls by dose curve; tested in A549 cells; further: potency means the concentration at half of the fitted maximal effect; nearly all actives have a fitted effect of over 35% in size
# Marburg entry inh: blocks Marburg virus binding to or entry into cells. Marburg virus pseudotyped entry inhibition, cell reporter. Potency, µM (top dose mostly 37.8 µM), for inactives: at the highest dose activity change, negative = inhibition, hits mostly inhibitors. 300,000 compounds, 1.8% hits; calls by dose curve; tested in HEK293 cells; further: potency means the concentration at half of the fitted maximal effect
# HCMV inh: inhibitors of human cytomegalovirus. HFF cells, HCMV-luciferase reporter, 72 h; active compounds read low. activity change, negative = inhibition, % at 57.5 µM. 410,000 compounds, 4.5% hits; in the data active means activity change below about -60%; inconclusive means no clear call, values can overlap the other calls; inactive means above about -39%
#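 Two compound doses tested in HFFs infected with HCMV-luciferase, MOI 1 PFU/cell, 72 h at 37C. Lysate luminescence read with OneGlo; data normalized against buffer-only and 10uM Salinomycin inhibitor controls.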
# Lassa entry inh: Lassa virus entry inhibition | Potency, µM (highest dose often 37.9 µM), for inactives: top-dose activity change, negative = inhibition, usual class: inhibitors | 300,000 compounds, 1.2% hits | AID 540256 | Lassa virus pseudotype entry inhibition, cell reporter; calls by dose curve; tested in HEK293 cells; further: potency means the concentration at half of the fitted maximal effect; nearly all actives have a fitted effect of over 50% in size
# HCV inh: blocks hepatitis C virus. Huh7.5.1 HCVcc-Cre infection, luciferase reporter, 44 h. Potency, µM (highest dose often 41.8 µM), for the others: at the top dose activity change, negative = inhibition, usual class: inhibitors. 340,000 compounds, 3.4% hits. AID 651820; active means well fitted inhibition curve with a large enough effect; inconclusive means small, poorly fitted or top-dose-only effect, or another doubt; inactive means no such curve, though single readings can be large or run the other way; further: potency means the concentration at half of the fitted maximal effect
#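 HCVcc-Cre virus at an moi near 0.5 was added right after compound to cells cultured 4 h from seeding (1,000 cells/well). Luciferase activity was determined 44 h later, 15 min after substrate addition at RT.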
# VACV Venus inh: vaccinia inhibition (Venus reporter); 330,000 compounds, 0.46% hits; AID 720580; Potency, µM (top dose mostly 36.5 µM), inactives show at the top dose activity change, negative = inhibition, actives largely listed as inhibitors; Vaccinia virus Venus reporter expression, fluorescence; calls by dose curve; tested in A549 cells; further: potency means the concentration at half of the fitted maximal effect; nearly all actives have a fitted effect of over 30% in size
# The depositor's hits bear a star; i = inactive; ? = inconclusive; . = not tested or not shown; [ ] = dose if it differs, or a comment. In the library only some 7.8% were active in any assay of this set; here they are far more common. On the % scale 0 is the no-effect control and ±100 the full control effect.
SMILES,VACV mCherry inh,Marburg entry inh,HCMV inh,Lassa entry inh,HCV inh,VACV Venus inh
O=C(/C=C/c1ccc(-c2ccccc2[N+](=O)[O-])o1)c1ccccc1,-10%,?,43,8%,-17%,3%
c1ccc(-c2nnc(-c3ccccn3)nc2NC2CCCCC2)cc1,3.5µM*,3.5µM*,-100*,5µM*,1.6µM*,?
CC(C)C(=O)Nc1nc2cc3c(cc2s1)OCO3,?,.,-11,.,?,-4%
CC(C)NC(=O)c1cnn2c1NC(c1cccs1)CC2C(F)(F)F (stereo not given),-22%,-8%,?,1%,2.8µM*,-19%
O=C1CC(NCc2cccs2)C(=O)N1c1ccc(Cl)cc1 (stereo not given),.,-18%[46.1 µM],-27,3%,3%,-11%
CCOC(=O)c1cnc2ccc(OCC)cc2c1N1CCN(c2cccc(Cl)c2)CC1,-25%,12%[46.1 µM],40,-27%[46.1 µM],.,-5%
CC(=O)CCc1ccc(OCC(O)CNC2CCCc3ccccc32)cc1 (stereo not given),-16%,?,-73*,-11%,?,-15%
Cc1ccc2cc(CNC(C)c3cccc4ccccc34)c(N3CCC(O)CC3)nc2c1 (stereo not given),0%,.,.,.,.,11%
COc1ccc(-c2cc(C3CCN(c4ccc(C(C)=O)cc4[N+](=O)[O-])CC3)[nH]n2)cc1,.,?,-98*,?,11µM*,.
Cc1c(C(=O)O)sc2nc(-c3cccs3)cc(C(F)(F)F)c12,-14%,5%[46.1 µM],-7,-12%,9%,-10%
COc1cccc(Cn2c(CNS(=O)(=O)c3ccc4c(c3)CCCC4)nc3cccnc32)c1,-18%,.,-35,-6%[46.1 µM],.,-17%
NC(=O)c1ccccc1NC(=O)/C=C/c1c(Cl)cccc1Cl,.,?,111,4%,?,.
Cc1ccc(N(C)C(=O)Cn2ncc3c([nH]c4ccccc43)c2=O)cc1C,-11%,.,27,-5%[46.1 µM],.,-5%
FC(F)(F)Oc1ccc(Nc2cc3[nH]c(-c4ccccc4)cc3cn2)cc1,.,.,-34,.,.,.
CCN1CCN(CCCNC(=O)CCc2nc(-c3ccc(OC)cc3)no2)CC1,.,.,-20,.,-9%,.
O=C(CN1C(=O)NC(Cc2c[nH]c3ccccc23)C1=O)Nc1cccc(S(=O)(=O)N2CCCCCC2)c1 (stereo not given),?,?,?,-15%,10µM*,?
CN1C(=O)c2ccc(C(=O)Nc3cccnc3)cc2C1=O,i,-10%[46.1 µM],-7,?,3%,6%
Cn1c(NCc2ccc3occc3c2)nc2cc(-c3ccc(F)cc3)sc2c1=O,-4%,.,?,.,.,-19%
Cc1ccc(S(=O)(=O)N2c3ccccc3OCC2c2ccccc2)cc1 (stereo not given),.,?,?,-23%,35µM*,.
Cc1cccc2cc3c(N)c(C(=O)Nc4ccc(N5CCOCC5)cc4)sc3nc12,i,?,-19,13µM*,4µM*,-12%
COc1ccc(N2C(S)=C(C#N)C(=O)NC2c2ccco2)cc1 (stereo not given),-8%,-4%,-35,11%,36%,-14%
COc1ccc(CNC(=O)c2cnc3ccc(C)cn3c2=O)cc1,-12%,3%[46.1 µM],12,.,.,-11%
O=c1[nH]c(=O)n([C@H]2C[C@@H](O)[C@@H](CO)O2)cc1F,3.5µM*,.,.,.,.,14µM*
Cc1ccc(C)c(NC(=O)Cc2nc(CNCC(C)C)cs2)c1,-18%,7.9µM*,-13,0%,7%,-9%
COc1cc(NC(=O)Cn2c(=O)n(C(C)C)c(=O)c3oc4ccccc4c32)cc(OC)c1,-8%,.,-22,-8%[46.1 µM],.,-7%
SMILES,VACV mCherry inh,Marburg entry inh,HCMV inh,Lassa entry inh,HCV inh,VACV Venus inh
CCOC(=O)c1ccc(NC2SC(=O)N(Cc3cccc(C(=O)O)c3)C2=O)cc1 (stereo not given),-14%,12%[46.1 µM],35,-18%[46.1 µM],.,-13%
Cc1ccc(CC(=O)Nc2nc3ccccc3s2)cc1,-25%,?,-5,?,-16%,-15%
Cc1ccc(-c2csc(NC(=O)C[n+]3cc(-c4ccc(C)cc4)n4c3CCC4)n2)cc1,?,10%,-27,7%,3.5µM*,?
C=CCn1c(O)c(N=Nc2ccccc2)c2ccccc21,?,-14%[46.1 µM],50,6%[46.1 µM],15%,-11%
CCn1c2ccccc2c2cc(NC(=O)COC(=O)c3ccccc3F)ccc21,10µM*,2%,-20,11%,?,?
COc1ccc(CCN(C)Cc2c(O)ccc3cc(Br)ccc23)cc1OC,-16%,?,-77*,4%[46.1 µM],-20%,-7%
COC(=O)CS(=O)(=O)c1nc2ccccc2nc1N1CCCCC1,-27%,-29%[46.1 µM],-66*,20%[46.1 µM],.,-17%
CC(C)(C)OC(=O)N[C@@H](Cc1ccccc1)C(=O)N1CCC(C(=O)O)CC1,.,3%,-22,5%,16%,-7%
CCOc1nc(-c2ccccc2)ccc1-c1noc(-c2ccco2)n1,-13%,?,?,-9%,10µM*,-9%
CCCCC(=O)NC(c1ccco1)c1cc(Cl)c2cccnc2c1O (stereo not given),13µM*,?,-96*,?,8.9µM*,?
Cc1ccccc1-c1nn(-c2ccc(F)cc2F)cc1CNCCCN(C)C,-10%,3.5µM*,?,?,3.2µM*,-21%
CCOC(=O)C1=CCN(S(=O)(=O)c2ccc(C)cc2)C1c1ccc(C)cc1 (stereo not given),i,.,-26,.,.,-7%
CCCC(=O)N(Cc1cc(=O)[nH]c2ccccc12)c1cccc(C)c1,i,26%,-6,-5%,7%,-11%
Cc1ccc(CN2C(=O)N(c3ccc(C)c(Cl)c3)S(=O)(=O)c3ccccc32)cc1,-22%,.,-32,2%[46.1 µM],.,-17%
Cc1nc2c(ccc3nc(NC(=O)Cc4ccccc4)sc32)s1,-16%,?,28,?,10µM*,-28%
COCOc1ccc(-c2ncc(OCCN3CCCC3=O)nc2NC(=O)c2cc3ccccc3s2)cc1,35%,.,-101*,.,.,-10%
O=C(c1ccc2c3c(cccc13)CC2)C1CCCN(Cc2ccncc2)C1 (stereo not given),.,.,-69*,.,?,.

# Compound activity from PubChem.
